We go through 17 molecules from PMC8222333, “AsCas12a ultra nuclease facilitates the rapid generation of therapeutic cell medicines”.

Numbering of substitutions follows the chain as printed.

The chains are these.
B1: AACA (dsDNA)
DNA 1: GCTATCTAGTGCTCAGTACGCACTGAACAAGGAAACTTCTGGCAGGACCAGGTCATGAGATCGGAAGAGCACACGTCTGAACTCCAGTCA
DNA 2: TGACTGGAGTTCAGACGTGTGCTCTTCCGATCTCATGACCTGGTCCTGCCAGAAGTTTCCTTGTTCAGTGCGTACTGAGCACTAGATAGC
RNA: AAUUUCUACUCUUGUAGAUAGGAAACUUCUGGCAGGACC
B2: AACC (dsDNA)
DNA 1: B1 DNA 1 with A29C
DNA 2: B1 DNA 2 with T62G
RNA: B1 RNA
B3: AGAC (dsDNA)
DNA 1: B1 DNA 1 with A27G, C28A, A29C
DNA 2: B1 DNA 2 with T62G, G63T, T64C
RNA: B1 RNA
B4: ACGG (dsDNA)
DNA 1: B1 DNA 1 with A27C, C28G, A29G
DNA 2: B1 DNA 2 with T62C, G63C, T64G
RNA: B1 RNA
B5: ACCG (dsDNA)
DNA 1: B1 DNA 1 with A27C, A29G
DNA 2: B1 DNA 2 with T62C, T64G
RNA: B1 RNA
B6: ACAA (dsDNA)
DNA 1: B1 DNA 1 with A27C, C28A
DNA 2: B1 DNA 2 with G63T, T64G
RNA: B1 RNA
B7: AACT (dsDNA)
DNA 1: B1 DNA 1 with A29T
DNA 2: B1 DNA 2 with T62A
RNA: B1 RNA
B8: ACAG (dsDNA)
DNA 1: B1 DNA 1 with A27C, C28A, A29G
DNA 2: B1 DNA 2 with T62C, G63T, T64G
RNA: B1 RNA
B9: AACG (dsDNA)
DNA 1: B1 DNA 1 with A29G
DNA 2: B1 DNA 2 with T62C
RNA: B1 RNA
B10: AAGG (dsDNA)
DNA 1: B1 DNA 1 with C28G, A29G
DNA 2: B1 DNA 2 with T62C, G63C
RNA: B1 RNA
B11: AGAG (dsDNA)
DNA 1: B1 DNA 1 with A27G, C28A, A29G
DNA 2: B1 DNA 2 with T62C, G63T, T64C
RNA: B1 RNA
B12: AAGT (dsDNA)
DNA 1: B1 DNA 1 with C28G, A29T
DNA 2: B1 DNA 2 with T62A, G63C
RNA: B1 RNA
B13: ACCC (dsDNA)
DNA 1: B1 DNA 1 with A27C, A29C
DNA 2: B1 DNA 2 with T62G, T64G
RNA: B1 RNA
B14: AAGA (dsDNA)
DNA 1: B1 DNA 1 with C28G
DNA 2: B1 DNA 2 with G63C
RNA: B1 RNA
B15: ACAC (dsDNA)
DNA 1: B1 DNA 1 with A27C, C28A, A29C
DNA 2: B1 DNA 2 with T62G, G63T, T64G
RNA: B1 RNA
B16: ACGT (dsDNA)
DNA 1: B1 DNA 1 with A27C, C28G, A29T
DNA 2: B1 DNA 2 with T62A, G63C, T64G
RNA: B1 RNA
B17: ACGA (dsDNA)
DNA 1: B1 DNA 1 with A27C, C28G
DNA 2: B1 DNA 2 with G63C, T64G
RNA: B1 RNA
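Note: relative affinity from the bound to unbound sequence frequency ratio in Spec-seq.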

One assay deals with dAsCas12a S542R (Acidaminococcus sp., UniProt U2UMQ6 1-1307, S542R;D908A;E993A;D1235A). In words: Spec-seq (native PAGE EMSA with sequencing of bound and unbound); 25 mM Tris-HCl pH 7.4, 150 mM KCl, 5 mM MgCl2, 10% glycerol, 1 mM DTT, 40 ng/uL salmon sperm DNA; 400 nM Cas12a, 480 nM crRNA, 50 nM library, 37 C 1 h; native PAGE at room temperature; high values mean tight binding. As to conditions: protein: recombinant.
On to B1, for which the binding signal is -8.12 lnKA.

Regarding B2, the binding signal was -7.9 lnKA.

Consider B3, for which the binding signal was -8.52 lnKA.

For the molecule B4, the binding signal is -8.37 lnKA.

As to B5, the binding signal is -6.71 lnKA.

As for B6, the binding signal was -8.6 lnKA.

Turning to B7, the binding signal was -8.54 lnKA.

For the molecule B8, the binding signal is -8.64 lnKA.

For B9, the binding signal is -8.29 lnKA.

Regarding B10, the binding signal was -8.67 lnKA.

As for B11, the binding signal is -8.48 lnKA.

As for B12, the binding signal is -8.46 lnKA.

Take B13: the binding signal is -5.2 lnKA.

Turning to B14, the binding signal is -8.52 lnKA.

With B15, the binding signal was -8.48 lnKA.

With B16, the binding signal was -8.74 lnKA.

B17: the binding signal was -8.68 lnKA.

The target of another assay is d-enCas12a (Acidaminococcus sp., UniProt U2UMQ6 1-1307, E174R;S542R;K548R;D908A;E993A;D1235A). The assay is described as above. The conditions noted are these: protein: recombinant.
As to B1, the binding signal was -2.72 lnKA.

With B2, the binding signal was -2.33 lnKA.

As to B3, the binding signal is -5.69 lnKA.

As to B4, the binding signal was -6.05 lnKA.

Turning to B5, the binding signal was -4.92 lnKA.

In the case of B6, the binding signal was -5.98 lnKA.

In the case of B7, the binding signal is -4.69 lnKA.

As for B8, the binding signal is -5.79 lnKA.

As for B9, the binding signal is -4.8 lnKA.

On to B10, for which the binding signal was -5.8 lnKA.

For the molecule B11, the binding signal is -5.79 lnKA.

On to B12, for which the binding signal was -5.71 lnKA.

For B13, the binding signal was -2.44 lnKA.

Turning to B14, the binding signal is -5.74 lnKA.

For the molecule B15, the binding signal was -5.72 lnKA.

Consider B16, for which the binding signal was -5.85 lnKA.

With B17, the binding signal was -5.84 lnKA.

Another assay addresses d-enCas12a-Ultra (Acidaminococcus sp., UniProt U2UMQ6 1-1307, E174R;S542R;K548R;M537R;F870L;D908A;E993A;D1235A). The description is as above. The conditions noted are these: protein: recombinant.
For the molecule B1, the binding signal is -0.706 lnKA.

Consider B2, for which the binding signal is -0.621 lnKA.

Take B3: the binding signal was -3.24 lnKA.

For the molecule B4, the binding signal was -3.43 lnKA.

As for B5, the binding signal is -1.45 lnKA.

As for B6, the binding signal was -3.44 lnKA.

For the molecule B7, the binding signal is -1.81 lnKA.

On to B8, for which the binding signal is -3.45 lnKA.

With B9, the binding signal was -2.04 lnKA.

For the molecule B10, the binding signal was -3.49 lnKA.

On to B11, for which the binding signal was -3.32 lnKA.

Regarding B12, the binding signal was -3.41 lnKA.

Take B13: the binding signal was -0.482 lnKA.

For the molecule B14, the binding signal was -3.38 lnKA.

For B15, the binding signal was -3.38 lnKA.

On to B16, for which the binding signal is -3.49 lnKA.

Turning to B17, the binding signal was -3.39 lnKA.
